# Results reported in PubChem BioAssay (NCI).
# This is part of a sample that, as a whole, favours compounds with a hit. Of some 83,000 tested, about 20% had one in any assay.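 Step 1: grow cells in 96-well plates. Step 2: add test compound at a single concentration. Step 3: incubate 48 h. Step 4: record percent growth.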 Unmarked numbers belong to inactive results. The source made the active and inactive calls. How the source made its calls: active means growth percent below 10; inactive means the rest.
# Tests used:
# Experiment in all cases: NCI-60 one-dose screen, 48 h (100 = growth as untreated, 0 = no growth, -100 = all killed)
# Details in all cases: 10 µM unless noted
# BT-549 breast = system: BT-549 breast
# MDA-MB-435 melanoma = system: MDA-MB-435 melanoma
# SW-620 colon = system: SW-620 colon
# MCF7 breast = system: MCF7 breast
# HCT-116 colon = system: HCT-116 colon
# HCC-2998 colon = system: HCC-2998 colon
# KM12 colon = system: KM12 colon
Compound,growth (BT-549 breast),growth (MDA-MB-435 melanoma),growth (SW-620 colon),growth (MCF7 breast),growth (HCT-116 colon),growth (HCC-2998 colon),growth (KM12 colon)
Clc1ccc(-n2cnc3c(Cl)ncnc32)cc1Cl,90.3%,99.3%,78.6%,89.8%,61.1%,-75% (active),95%
CCOC(=O)/C=C(/C)Sc1cc(O)c2ccccc2c1O,-37.1% (active),-82.2% (active),-40.2% (active),-75.9% (active),122%,17.3%,3.07% (active)
CCC(C)CC(C)C(=O)c1c(O)ccn(O)c1=O (stereo unspecified),35.6%,46.8%,25%,18.9%,22.7%,89.7%,34.2%
O=c1cc(-c2cccnc2)oc2c1ccc1ccccc12,81.1%,67%,81.5%,73.6%,55.7%,89.2%,95.8%
C[N+]1(CCc2ccccc2)CCC(CCC2CC[N+](C)(CCc3ccccc3)CC2)CC1 (stereo unspecified),106%,104%,98.8%,98.6%,95.1%,101%,111%
ClC1=C(Cl)C(Cl)=C(Cl)C1=Cc1ccc(Cl)cc1,-38.9% (active),-42.3% (active),-83.9% (active),25%,-84.1% (active),30.9%,-69.6% (active)
O=C1c2nsnc2C(=O)c2c(F)c(F)c(F)c(F)c21,-96.7% (active),-67.9% (active),-57.3% (active),-45.1% (active),-93.1% (active),-22.4% (active),-44% (active)
COc1ccc2nc(-c3ccc(-n4cncc4-c4ccc(OC)c(N)c4)cc3)sc2c1,102%,105%,97.4%,82.1%,98.4%,111%,105%
Clc1ccc2c(Nc3ccc4oc(NCCN5CCCC5)nc4c3)ccnc2c1,95.1%,101%,78.4%,68.9%,55.7%,76%,81.7%
Nc1ccc2c3c(cccc13)-c1ccccc1-2,71%,96.5%,102%,88.8%,92.2%,103%,87.8%
O=C1CN(CO)C(=O)CN1CO,113%,103%,95.9%,101%,103%,104%,105%
CCOC(=O)c1ccccc1OC(=O)NNc1ccccc1,48.3%,50%,45.6%,50.3%,70.8%,40%,55%
CCCCCCCC/C=C/CCCCCCCC1=NC(C)(C)CN1CC(C)O (stereo unspecified),86.7%,6% (active),6.69% (active),17.1%,-85% (active),0.965% (active),6.06% (active)
O=C(Nc1cccc2ccccc12)c1cc2c(cc1Br)OCO2,61%,111%,100%,79.9%,236%,97.3%,103%
O=c1ccn(C2OC(CO)C(O)C2F)c(=O)[nH]1 (stereo unspecified),115%,107%,102%,104%,108%,97.8%,111%
O=C1NCN(CCO)CN1,75.9%,97.1%,102%,94.1%,106%,100%,108%
O=C1OC(c2ccc(-c3ccccc3)cc2)=C/C1=C/c1cccs1,92%,99%,105%,41.6%,93.3%,112%,88.1%
NC(=Nc1ccccc1)SCCCCSC(N)=Nc1ccccc1,86.4%,89.4%,92.3%,87.5%,88%,77.6%,94.2%
Cn1cc(-c2csc(-c3cn(C)c4ncccc34)n2)c2cc(Br)cnc21,95.2%,55.2%,89.4%,70.2%,90.6%,98%,83.1%
C[C@]12CC[C@@H]3c4ccc(O)c([N+](=O)[O-])c4CC[C@H]3[C@@H]1CC[C@@H]2NS(=O)(=O)c1cccc(Br)c1,29.3%,10.7%,44.5%,14.6%,21.8%,51.2%,17.4%
O=C(N1CCC(CN=c2cc3n(-c4ccc(Cl)cc4)c4ccccc4nc-3cc2Nc2ccc(Cl)cc2)CC1)N1CC1,-82.5% (active),-29.4% (active),-83% (active),-71.6% (active),-70.9% (active),-75.9% (active),-63.7% (active)
COc1cc(C2C=C(c3ccc(C)cc3)Nc3nc(SC)[nH]c(=O)c32)ccc1Oc1ccnc2cc(Cl)ccc12 (stereo unspecified),87.9%,55.3%,93.3%,56.9%,64.5%,95.9%,60.5%
S=c1[nH]nc2sc3ccccc3n12,116%,118%,105%,98.4%,102%,109%,115%
CCOc1nc(-c2ccccc2)cc2c(O)c(C(=O)n3nc(C)cc3C)[nH]c(=O)c12,99.9%,112%,115%,101%,101%,112%,106%

Compound,growth (BT-549 breast),growth (MDA-MB-435 melanoma),growth (SW-620 colon),growth (MCF7 breast),growth (HCT-116 colon),growth (HCC-2998 colon),growth (KM12 colon)
COc1ccc(-c2cc(Cc3cccs3)c(=O)n(Cn3ccc4ccccc43)n2)cc1,116%,90.8%,114%,95.2%,106%,107%,110%
CCCCCCCC1(C)NC(=O)NC1=O (stereo unspecified),121%,123%,100%,97.6%,103%,140%,113%
COc1cccc(C2C(C#N)=C(N)Oc3cc(OC)ccc32)c1 (stereo unspecified),15.8%,-47.7% (active),26%,17.1%,7.04% (active),0.0782% (active),4.36% (active)
COc1ccc(-c2c3c(nn2-c2ccc(N)cc2)CCc2cnoc2-3)cc1OC,81.4%,94.8%,97.6%,94.1%,84.4%,98.4%,82.1%
CCOC(=O)c1c(C)nc(C)c(C(=O)OCC)c1-c1cccnc1,106%,111%,112%,109%,90%,104%,110%
CCCCCCCCCCSc1ncnc2nc[nH]c12,75.8%,76.6%,86.5%,75.9%,48.8%,78.1%,85.1%
CSc1nnc(C2=CC(=O)c3ccccc3C2=O)n1-c1ccccc1,92.9%,96.7%,92.1%,94.5%,73.8%,85%,61.5%
Clc1cc(Cl)c(OCC#CI)cc1Cl,135%,55.5%,-65.9% (active),9.27% (active),-71.6% (active),109%,82.1%
O=C(NCCc1ccccc1)C1CCC(=O)N1Cc1ccc(Br)cc1 (stereo unspecified),107%,110%,97.5%,102%,77.9%,108%,106%
COc1cccc(-c2nnc(N)o2)c1,87.4%,105%,103%,101%,100%,83.3%,106%
Cn1cc(-c2csc(-c3c[nH]c4ncccc34)n2)c2cc(F)cnc21,74.1%,20%,81.3%,56.8%,59.8%,62.2%,49.4%
O=C1OCC/C1=C\OCCCO/C=C1\CCOC1=O,96.9%,104%,109%,104%,109%,114%,114%
O=C(Nc1ccc(Cl)cc1)Nc1ccc(Nc2nncc3ccccc23)cc1,15.7%,13.7%,27%,5.46% (active),15.2%,30.7%,18.9%
O=C(Nc1ccccc1Cl)c1cnc2ccc(C3CCNCC3)cn12,97.8%,86%,96.6%,83.6%,58.2%,123%,110%
COc1cc(-c2cc(C(=O)Nc3nc4ccccc4s3)nc3cc(-c4ccccc4)nn23)cc(OC)c1OC,59.6%,31%,55.7%,72.9%,57.8%,85.6%,45.3%
COC(=O)[C@]1(C(C)C)N[C@H](c2cn(-c3ccccc3)nc2-c2ccccc2)[C@@H]2C(=O)N(c3ccc(Cl)cc3)C(=O)[C@@H]21,86.7%,105%,99.4%,96.6%,89.8%,109%,95.3%
Clc1nc(Cl)c2ncn(-c3ccccc3)c2n1,86.2%,64.5%,36.5%,54.8%,32.1%,100%,79.5%
O=C(CCc1nnc2sc(Cc3ccccc3Cl)nn12)c1nc2ccccc2[nH]1,96.7%,101%,98.8%,71.6%,85.1%,102%,95.8%
COc1ccc(CCN2CCCN3C2=Nc2ccccc2S3(=O)=O)cc1,50.2%,-5.64% (active),28%,19.3%,17.4%,21.7%,25.8%
CCCCCCCC/C=C\CCCCCCCCOc1ccccc1CC(=O)NCC[N+]1(C)CCCC1,94.5%,71.2%,78.9%,82.6%,74.7%,74.8%,51.8%
O=C(Nc1ccc(Cl)cc1Cl)Nc1ccc(-c2cccnc2)cc1N1CCC(CO)CC1,66.6%,21.4%,17.6%,20%,18.1%,35.2%,25.3%
COc1cc(OC)c2sc(-c3ccc(-n4cncc4-c4ccc(N)cc4)cc3)nc2c1,82.4%,62.9%,91.2%,63.4%,70.2%,96.2%,64.1%
c1csc([C@@H]2C[C@@H]3Cc4ccc5ccccc5c4N2O3)c1,112%,87.1%,98.5%,99.8%,101%,105%,103%
Cc1cc(C)c2c(c1)N1OC(C2)C[C@H]1/C=C/c1ccccc1 (stereo partly specified),105%,87.2%,108%,88%,84.6%,98.2%,107%
